According to the supplement of paper PMC11383364:

Tested on: SUM149
Test: percent difference in area under dose-response curve of relative cell number, RPMI vs HPLM; higher = drug relatively more effective in HPLM than RPMI (negative = less effective in HPLM)
Conditions: treatment time: 72 h; dose range: 10-point, 1 nM to 20 µM; media compared: RPMI vs HPLM

SMILES	percent difference in area under dose-response curve
Cc1cc(CS(=O)(=O)c2ccccc2)cc(OCc2ccc(CN3CCC[C@@H]3CO)cc2)c1	1.05%
C#Cc1cccc(Nc2ncnc3cc(OCCOC)c(OCCO)cc23)c1	-0.553%
CC1=C(/C=C/C(C)=C/C=C/C(C)=C\C(=O)O)C(C)(C)CCC1 [Isotretinoin]	-4.74%
CC(=O)OC[C@H]1O[C@@H]([S-])[C@H](OC(C)=O)[C@@H](OC(C)=O)[C@@H]1OC(C)=O.CCP(CC)CC.[Au+] [Auranofin]	-10.3%
COc1cc(Nc2ncc3c(n2)-c2ccc(Cl)cc2C(c2c(F)cccc2OC)=NC3)ccc1C(=O)O	-13.5%
Nc1cc(C(F)(F)F)c(-c2cc(N3CCOCC3)nc(N3CCOCC3)n2)cn1	-2.14%
CC(=O)O[C@H]1C(=O)[C@@]2(C)[C@H]([C@H](OC(=O)c3ccccc3)[C@]3(O)C[C@H](OC(=O)[C@H](O)[C@@H](NC(=O)c4ccccc4)c4ccccc4)C(C)=C1C3(C)C)[C@]1(OC(C)=O)CO[C@@H]1C[C@@H]2O [Paclitaxel]	-45.1%
C[C@]1(O)C[C@@H](c2nc(-c3ccc4ccc(-c5ccccc5)nc4c3)c3c(N)nccn32)C1 [Linsitinib]	1.93%
COc1cc(OC)c(/C=C/S(=O)(=O)Cc2ccc(OC)c(NCC(=O)O)c2)c(OC)c1 [Rigosertib]	-46.7%
C=C(c1ccc(C(=O)O)cc1)c1cc2c(cc1C)C(C)(C)CCC2(C)C [Bexarotene]	-2.87%
CC(C)n1c(/C=C/C(O)CC(O)CC(=O)O)c(-c2ccc(F)cc2)c2ccccc21 (centres undefined) [Fluvastatin_sodium]	-8.4%
C[C@@H](O[C@H]1OCCN(Cc2n[nH]c(=O)[nH]2)[C@H]1c1ccc(F)cc1)c1cc(C(F)(F)F)cc(C(F)(F)F)c1 [Aprepitant]	-2%
CC(C)c1cc(C(C)C)c(CC(=O)NS(=O)(=O)Oc2c(C(C)C)cccc2C(C)C)c(C(C)C)c1 [Avasimibe]	-0.523%
COc1ccc(-c2ccc3c(N4CCOC[C@@H]4C)nc(N4CCOC[C@@H]4C)nc3n2)cc1CO	-2.88%
CCOC(=O)c1cnc2ccc(-c3cncc(NS(=O)(=O)c4ccccc4)c3)cn12	-8.07%
CNC(=O)c1cc(Oc2ccc(NC(=O)Nc3ccc(Cl)c(C(F)(F)F)c3)c(F)c2)ccn1 [Regorafenib]	-5.08%
COc1cc2nccc(Oc3ccc(NC(=O)NC4CC4)c(Cl)c3)c2cc1C(N)=O	5.17%

SMILES	percent difference in area under dose-response curve
CC[C@]1(O)C[C@@H]2CN(CCc3c([nH]c4ccccc34)[C@@](C(=O)OC)(c3cc4c(cc3OC)N(C)[C@H]3[C@@](O)(C(=O)OC)[C@H](OC(C)=O)[C@]5(CC)C=CCN6CC[C@]43[C@@H]65)C2)C1 [Vinblastine]	-27.2%
Cc1ccc(C(=O)Nc2ccc(CN3CCN(C)CC3)c(C(F)(F)F)c2)cc1C#Cc1cnc2cccnn12 [Ponatinib]	16.9%
Oc1ccc(Nc2nc(-c3ccc(Cl)cc3)cs2)cc1	6.02%
Cc1ccc(NC(=O)c2ccc(CN3CCN(C)CC3)cc2)cc1Nc1nccc(-c2cccnc2)n1 [Imatinib]	-5.87%
CN(C)CCOc1ccc(-c2nc(-c3ccncc3)c(-c3ccc4c(c3)CC/C4=N\O)[nH]2)cc1	-4.32%
COc1cc2ncnc(Nc3ccc(F)c(Cl)c3)c2cc1NC(=O)/C=C/CN1CCCCC1 [Dacomitinib]	-9.71%
Cc1csc(-c2nnc(Nc3ccc(Oc4ncccc4-c4ccnc(N)n4)cc3)c3ccccc23)c1	-35.1%
CC[C@@H]1C(=O)N(C)c2cnc(Nc3ccc(C(=O)N[C@H]4CC[C@H](N5CCN(CC6CC6)CC5)CC4)cc3OC)nc2N1C(C)C	-16.8%
CCN1CCN(Cc2ccc(-c3cc4c(N[C@H](C)c5ccccc5)ncnc4[nH]3)cc2)CC1	-3.13%
COCC[n+]1c2c(n(Cc3cnccn3)c1C)C(=O)c1ccccc1C2=O	15.7%
CC1(COc2ccc3c(c2)ncn3-c2ccc3cccc(N4CCC(N)CC4)c3n2)COC1 [Crenolanib]	-11.6%
Cc1[nH]c(/C=C2\C(=O)Nc3ccc(S(=O)(=O)Cc4c(Cl)cccc4Cl)cc32)c(C)c1C(=O)N1CCC[C@@H]1CN1CCCC1	-10.1%
Cc1c(C(=O)Nc2ccc(N3C[C@@H](C)O[C@@H](C)C3)nc2)cccc1-c1ccc(OC(F)(F)F)cc1	-7%
O=C(CCCCCCC(=O)Nc1ccc([C@H]2O[C@@H](CSc3nc(-c4ccccc4)c(-c4ccccc4)o3)C[C@@H](c3ccc(CO)cc3)O2)cc1)NO [Tubacin]	-4.43%
COc1cccc2c1C(=O)c1c(O)c3c(c(O)c1C2=O)C[C@@](O)(C(=O)CO)C[C@@H]3O[C@H]1C[C@H](N)[C@H](O)[C@H](C)O1 [Doxorubicin]	-24.4%
CCC[C@H](NC(=O)/C(C#N)=C/c1cccc(Br)n1)c1ccccc1	5.71%
N#CC[C@H](C1CCCC1)n1cc(-c2ncnc3[nH]ccc23)cn1 [Ruxolitinib]	-7.13%
